# According to PubChem BioAssay AID540276 (National Center for Advancing Translational Sciences (NCATS), 2011):
# Screen size: about 300,000 compounds; about 5,400 (1.8%) were called active. Roughly 28% stayed inconclusive and do not appear here. Calls follow the shape of the full dose curve; tested in HEK293 cells. For the sample, actives were picked, then their nearest neighbours and some compounds at random.
# Assay: qHTS for inhibitors of binding or entry into cells for Marburg Virus
# Conditions: Marburg virus pseudotyped entry inhibition, cell reporter; series mostly up to 37.8 µM; activity change, negative = inhibition: at the top concentration
# % is scaled to controls: 0 for no effect and ±100 for the full control effect; potency is read from the fitted curve at half-maximal effect.
Compound,"activity change, negative = inhibition",Potency
O=C(c1ccccc1)C(O)(CN1CCCCC1)c1ccccc1 (stereo not drawn),0.299% [at 46.1 µM] (inactive),
CSc1ccc(/C=N\NC(=O)COc2ccc(Cl)cc2Br)cc1,-19% (inactive),
CCOC(=O)c1cn(Cc2cccc(C)c2)nn1,,3.98 µM (active)
O=C1CCCN1C(=O)COc1ccc([N+](=O)[O-])cc1,-4.97% [at 46.1 µM] (inactive),
CN(C)CCCNC(=O)/C=C/c1ccc(OCc2c(F)cccc2Cl)cc1,,3.98 µM (active)
O=C(c1ccccc1F)N1CCC(c2nc3c(nnn3Cc3cccc(F)c3)c(=O)[nH]2)CC1,-1.86% [at 46.1 µM] (inactive),
COc1ccc(/C=N/Nc2nc(-c3ccc(C)cc3)c(C#N)c(=O)[nH]2)cc1,-0.691% (inactive),
COCC(C)NCc1cc(Br)ccc1OC (stereo not drawn),-2.58% [at 46.1 µM] (inactive),
Cc1ccc(Oc2cnn(-c3ccccc3)c(=O)c2Br)cc1,1.31% [at 46.1 µM] (inactive),
CCCCc1nc2cc(C(=O)NCCc3cnn(C)c3)ccc2o1,1.86% (inactive),
CC(=O)Oc1cccc(C(=O)Nc2ccccc2NC(=O)c2cccc(OC(C)=O)c2)c1,0.627% (inactive),
CCOC(=O)c1ccc(N2C(=O)c3[nH]nc(-c4ccccc4)c3C2c2ccc(C(C)C)cc2)cc1 (stereo not drawn),-0.0996% [at 46.1 µM] (inactive),
Cc1ccsc1C(=O)NNC(=O)COc1ccc(Br)cc1,1.92% (inactive),
COC(=O)Nc1ccc(S(=O)(=O)Nc2cc(OC)nc(OC)n2)cc1,15% (inactive),
COc1cc(/C=N/NC(=O)c2cccnc2)ccc1OC(=O)c1cccc(Br)c1,2.52% (inactive),
c1ccc(C2c3[nH]c4ccccc4c3CCN2Cc2cccn2-c2cccnc2)nc1 (stereo not drawn),-6.35% [at 46.1 µM] (inactive),
COc1cc(SC)ccc1C(=O)Nc1cc(C)ccn1,,14.6 µM (active)
COc1ccc(OCC(=O)NNC(=O)C2CCC2)cc1,-2.85% (inactive),
CCC1CCCCN1C(=S)Nc1ccc(S(=O)(=O)Nc2ncccn2)cc1 (stereo not drawn),-1.62% (inactive),
CCOCCCN1C(=O)C2C(C(=O)Nc3ccc(OCC)cc3)C3C=CC2(O3)C1C(=O)NC1CCCCC1 (stereo not drawn),-0.0854% [at 46.1 µM] (inactive),
CCCc1cc(=O)[nH]c(SCC(=O)Nc2ccc(C(=O)Nc3ccccc3OC)cc2)n1,-26.8% (inactive),
CCN(CC)CCOc1ccc2c(c1)C(=NNC(=O)c1ccccn1)c1cc(OCCN(CC)CC)ccc1-2,,10.3 µM (active)
CCc1ccc(N(C(=O)c2csnn2)C(C(=O)NC2CCCCC2)c2ccncc2)cc1 (stereo not drawn),6.59% [at 46.1 µM] (inactive),
Oc1cccc(C2c3[nH]c4ccccc4c3CCN2Cc2cnn(-c3ccccc3)c2)c1 (stereo not drawn),-8.18% [at 46.1 µM] (inactive),
Nc1cc(=O)n(Cc2ccccc2)c(=O)n1Cc1ccccc1,17% (inactive),
CCOc1ccc(CN2CCCN(C)CC2)cc1,-2.41% (inactive),
O=C1N=CC(F)C(=O)N1 (stereo not drawn),-4.74% (inactive),
COc1cccc(CNS(=O)(=O)c2ccc3c(c2)CC(C)N3C(C)=O)c1 (stereo not drawn),-18.3% [at 46.1 µM] (inactive),
